{"source": "ChEMBL document CHEMBL5308541", "about": "“MAIP: An Open-Source Tool to Enrich High-Throughput Screening Output and Identify Novel, Druglike Molecules with Antimalarial Activity” (ACS Med Chem Lett, 2023)", "note": "Screen size: about 4,800 compounds; about 420 (8.8%) showed an effect of 50% or more. Only a selection was taken, and strong results are over-represented in it overall."}
{"test_system": "Plasmodium falciparum", "assay": "Confirmatory screen in NF54 nanoGlo assay, in single point, at 2uM, 72h", "format": "functional, Erythrocyte", "settings": "timepoint 72 hour", "units": {"% Inhibition": "%"}}
{"smiles": "Cc1cc(NCCCN2CCC[C@H](O)C2)c2cc(F)ccc2n1", "% Inhibition": 28}
{"smiles": "CCNc1cc(C)nc(NCCNC(=O)Nc2cc(F)cc(F)c2)n1", "% Inhibition": 76}
{"smiles": "COCCN1CC[C@H](CNC2CCN(c3ncc4ccc(F)cc4n3)CC2)C1", "% Inhibition": 59}
{"smiles": "c1cc(CN2CCN(c3cc(N4CCN(Cc5ccncc5)CC4)ncn3)CC2)ccn1", "% Inhibition": 0}
{"smiles": "CN1CCC(N(Cc2ccccc2)C(=O)c2cc3cnccc3[nH]2)CC1", "% Inhibition": 61}
{"smiles": "COc1cc2nc(NCC3(N4CCN(C)CC4)CCCC3)cc(C)c2cc1OC", "% Inhibition": 84}
{"smiles": "Oc1ccc(OC(F)(F)F)cc1-c1ccc2nccn2n1", "% Inhibition": 83}
{"smiles": "CCOc1ccc2nc(CN(CC)CC3CCN(C4CCN(C)CC4)CC3)ccc2c1", "% Inhibition": 82}
{"smiles": "CCc1oc2ccccc2c1CNC[C@H](O)c1ccc(Cl)cc1", "% Inhibition": 99}
{"smiles": "Cc1cnccc1NCCNCc1cnc(N2CCCCC2)nc1", "% Inhibition": 61}
{"smiles": "C[C@@H](CNC1CCN(C2CCN(C)CC2)CC1)c1cccc(Cl)c1", "% Inhibition": 98}
{"smiles": "CN1CCC(Oc2ccc(NC(=O)c3cn4ccnc4s3)cn2)CC1", "% Inhibition": 86}
{"smiles": "Cc1ccccc1-c1cccc(N2CCC(NCC3CCNCC3)CC2)c1", "% Inhibition": 99}
{"smiles": "Cc1cc(C)c(CN2CCN(C)CC2)cc1CNCCCn1ccnc1C", "% Inhibition": 38}
{"smiles": "CN(C[C@H](O)COc1cccc(CNCCCOc2cccnc2)c1)C1CCCCC1", "% Inhibition": 30}
{"smiles": "COCCN1CC[C@H](CN(C)c2ccnc3cc(Cl)ccc23)C1", "% Inhibition": 98}
{"smiles": "COc1ccc2c(C)cc(NCCCN3CCC[C@H](C(N)=O)C3)nc2c1", "% Inhibition": 87}
{"smiles": "COc1ccccc1-c1csc(C2CCN(CC[C@H]3CCCN3C)CC2)n1", "% Inhibition": 26}
{"smiles": "O[C@@]1(c2c[nH]nn2)CCN(c2ccnc3cc(Cl)ccc23)C1", "% Inhibition": 59}
{"smiles": "Cc1nc2ccc(CNC3CCN(c4ccc(F)c(F)c4)CC3)cc2[nH]1", "% Inhibition": 56}
{"smiles": "Cc1cc(F)ccc1N1CCC(NCCCNc2cccnc2)CC1", "% Inhibition": 18}
{"smiles": "CCC1(NC(=O)c2cc(C)c3ccccc3n2)CCOCC1", "% Inhibition": 10}
{"smiles": "O=C(CCc1nnc(-c2ccc(-c3ccccc3)cc2)o1)NC[C@@H]1CCCN2CCCC[C@H]12", "% Inhibition": 56}
{"smiles": "CN(C)C1CCN(CCN[C@H]2CCc3ccc(F)cc32)CC1", "% Inhibition": 85}
{"smiles": "CN1CCC(N2CCC(NC(=O)c3ccc(S(=O)(=O)N(C)C4CCCCC4)cc3)CC2)CC1", "% Inhibition": 44}
{"smiles": "Cc1cccc(N2CCC(NCc3cc(C)cc(CN4CCN(C)CC4)c3C)CC2)c1", "% Inhibition": 61}
{"smiles": "COc1ccc(-c2cc(C(=O)Nc3ccc(N4CCN5CCCC5C4)cc3)c3c(C)noc3n2)cc1", "note": "(stereo not drawn)", "% Inhibition": 41}
{"smiles": "c1cc(CNC2CCN(C[C@H]3CCOC3)CC2)c2cc[nH]c2c1", "% Inhibition": -7}
{"smiles": "Cc1ccccc1CN1CCC(CNc2c3c(nc4ccccc24)CCC3)CC1", "% Inhibition": 95}
{"smiles": "Cc1ccc2nc(CCCNC3CCN(c4cc(C)nc(N)n4)CC3)oc2c1", "% Inhibition": 29}
{"smiles": "COCCN1CCC[C@H](CNCc2cnn(-c3ccc4ccccc4c3)c2)C1", "% Inhibition": 12}
{"smiles": "Cc1ccc2nccc(N3CCC(N4CCC(O)CC4)CC3)c2c1", "% Inhibition": 10}
{"smiles": "Cc1cccc(Nc2ccnc(Nc3ccc(N4CCN(C)CC4)cc3)n2)c1", "% Inhibition": 93}
{"smiles": "CCCc1cccc(CNC2CCN(C3CCN(C)CC3)CC2)c1", "% Inhibition": 58}
{"smiles": "CCCC(=O)NC1COCC1Cc1ccncc1", "note": "(stereo not drawn)", "% Inhibition": 83}
{"smiles": "Cc1ccccc1-c1cccc(CNCCCN2CCC[C@H](O)C2)c1", "% Inhibition": 12}
{"smiles": "COC(CN(Cc1nc(N)nc(Nc2ccc(C)cc2)n1)Cc1nc(N)nc(Nc2ccc(C)cc2)n1)OC", "% Inhibition": 84}
{"smiles": "COCCCN1CCC(Nc2ncnc3cc(C)c(C)cc23)CC1", "% Inhibition": 97}
{"smiles": "Cc1nc2ccc(Oc3ccccc3)cc2c(O)c1CN(C)C1CCN(C)CC1", "% Inhibition": 22}
{"smiles": "NCC1(O)CCN(c2ccnc3cc(F)c(Cl)cc23)CC1", "% Inhibition": 94}
{"smiles": "COc1ccc2c(O)c(Br)c(C)nc2c1", "% Inhibition": 78}
{"smiles": "OC1(c2ccc(Cl)cc2)CCN(C[C@@H]2CCCN3CCCC[C@H]23)CC1", "% Inhibition": 73}
{"smiles": "N[C@H]1CC[C@@H](NC2CCN(c3ccc(F)c(F)c3)CC2)CC1", "% Inhibition": 45}
{"smiles": "OC1CN(Cc2cnc(C3CCCCC3)nc2)CCC1Nc1ncccn1", "note": "(stereo not drawn)", "% Inhibition": 1}
{"smiles": "Cc1sc2nc(-c3ccccn3)nc(NCCc3nccn3C)c2c1-c1ccccc1", "% Inhibition": 71}
{"smiles": "NC(=O)[C@]1(O)CCN(c2ccnc3ccc(Oc4ccccc4)cc23)C1", "% Inhibition": 29}
{"smiles": "CCOc1ccc2nc(N3CCC(N4CCC([C@H](O)c5cccnc5)CC4)CC3)nc(C)c2c1", "% Inhibition": 29}
{"smiles": "COCCNc1nc(N[C@@H](C)c2ccccc2)c2ccccc2n1", "% Inhibition": 63}
{"smiles": "Cc1cc(N2CCC(NCCc3c[nH]cn3)CC2)nc(-c2ccccc2)n1", "% Inhibition": 17}
{"smiles": "Brc1cccc(NCCNC2CCN(Cc3cccnc3)CC2)c1", "% Inhibition": 36}
{"smiles": "c1ccc(CN2CCC(CCNC[C@@H]3CCCN4CCCC[C@H]34)CC2)cc1", "% Inhibition": 61}
{"smiles": "Cc1nc(-c2ccccn2)nc(NC2CCN(CC(F)F)CC2)c1C", "% Inhibition": 35}
{"smiles": "OCCN1CCC(NCCc2cc(Cl)cc(Cl)c2)CC1", "% Inhibition": 28}
{"smiles": "Nc1nc(NCC2CCN(CCc3ccccc3)CC2)cc([C@H]2C[C@@H](N)C2)n1", "% Inhibition": 23}
{"smiles": "Cc1cc(N2CCC(Nc3ccnc4ccncc34)CC2)nc(C)n1", "% Inhibition": 9}
{"smiles": "Fc1ccc(-n2cc(CNCCC3CCN(c4ccncc4)CC3)cn2)cc1", "% Inhibition": 88}
{"smiles": "O=C(NC1CCN(CCOc2ccc(Cl)cc2)CC1)c1c[nH]c2ccncc2c1=O", "% Inhibition": 92}
{"smiles": "CCN1CCC[C@H](Nc2cccc(-n3ccnc3)n2)C1", "% Inhibition": 33}
{"smiles": "CN1CCN(CCCCNC2CC3CCC(C2)N3Cc2ccccc2)CC1", "note": "(stereo not drawn)", "% Inhibition": 34}
{"smiles": "CCN1CCC(N2CCC(C(=O)NCCc3ccc(OC(F)(F)F)cc3)CC2)CC1", "% Inhibition": 48}
{"smiles": "COc1ccc2nc(C)cc(NCc3cccc(NC(=O)c4ccco4)c3)c2c1", "% Inhibition": 96}
{"smiles": "CN(c1ccccc1)c1ccc(CN2CCN([C@H]3CCNC3)CC2)cc1", "% Inhibition": 54}
{"smiles": "O[C@@H](CNCc1cc2cc(Cl)c(Cl)cc2[nH]1)c1ccc(F)cc1", "% Inhibition": 79}
{"smiles": "Fc1ccc(N2CCC(N[C@@H]3COC4(CCNCC4)C3)CC2)cc1F", "% Inhibition": 13}
{"smiles": "Cc1cc(N2CCC(NC3CCNC(c4ccccc4)C3)CC2)nc(C)n1", "note": "(stereo not drawn)", "% Inhibition": 30}
{"smiles": "CCOc1cc2nccc(N3C[C@H]4CN(C)C[C@H]4C3)c2cc1OCC", "% Inhibition": 98}
{"smiles": "Cc1cc(N2CC3COCCC3(C(=O)O)C2)nc2ccc(F)cc12", "note": "(stereo not drawn)", "% Inhibition": -2}
{"smiles": "Nc1ccnc(-c2cccc3[nH]ccc23)c1", "% Inhibition": 6}
{"smiles": "Cn1cncc1[C@@H]1CNC[C@H]1CNC(=O)c1ccccc1NC1CCCCC1", "% Inhibition": 79}
{"smiles": "O=C(NCC1CC1)c1cc2c(OCc3ccc(Cl)cc3)cccc2[nH]1", "% Inhibition": 57}
{"smiles": "c1ccc(-c2nc3c(c(NCCNc4ncccn4)n2)CCC3)nc1", "% Inhibition": 25}
{"smiles": "COc1ccc2cc(-c3cc(N)ccn3)[nH]c2c1", "% Inhibition": 55}
{"smiles": "CN1CCC(N(C)C[C@H](Nc2ncnc3ccccc23)c2ccccc2)CC1", "% Inhibition": 99}
{"smiles": "Cc1ccn2cc(-c3ccc(N4CCC(NCc5cccnc5)CC4)cc3)nc2c1", "% Inhibition": 60}
{"smiles": "O=C(NCc1cccc(-c2cccnc2)c1)N[C@H]1CCN(C2CCCCC2)C1", "% Inhibition": 48}
{"smiles": "CNc1nc(N2CCN(CC(=O)NC3CCCCC3)CC2)nc2ccccc12", "% Inhibition": 23}
{"smiles": "CN(C)CCN1CCC(NC2CCC(O)(c3cccc(Cl)c3)CC2)CC1", "note": "(stereo not drawn)", "% Inhibition": 30}
{"smiles": "CCNc1nc(C)cc(Nc2ccc(NC(=O)Nc3ccc(F)cc3F)cc2)n1", "% Inhibition": 98}
